An excerpt weighted towards active compounds, which were near 3.3% of everything screened.
Tb PYK inh – inhibitors of Trypanosoma brucei pyruvate kinase. TbPYK enzyme, Kinase-Glo Plus ATP luminescence, 45 min. Potency, µM (doses to about 76.8 µM), inactives show at the top dose activity, negative = inhibition, actives largely listed as inhibitors. 410,000 tested, 0.12% active; further: nearly all actives have a fitted effect of over 50% in size
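Readout: single end-point luminescence (Kinase-Glo Plus, 10 min). Reaction conditions were TbPYK/substrate plus 130 uM ADP, 45 min at RT, pH 7.2 TEA buffer. No-enzyme wells served as controls, and data were normalized before concentration-response fitting.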
Sm TGR block – S. mansoni TGR enzyme inhibition; Potency, µM (titrated, usually from 114 µM), inactives show at the top dose activity change, negative = inhibition, hits mostly inhibitors; purified TGR, DTNB reduction, TNB absorbance 405 nm; 360,000 tested, 3% active; Q962Y6; further: nearly all actives have a fitted effect of over 60% in size
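First, TGR (20 nM dispensed) and NADPH were mixed with compound. Second, a 15 min room-temperature incubation followed. Third, further NADPH and then DTNB were added to start the reaction. Finally, TNB absorbance was monitored kinetically.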
Giardia FBPA inh – blocks Giardia fructose-bisphosphate aldolase activity. A8B2U2. purified Giardia FBPA. Potency, µM (titrated, usually from 59.6 µM), inactives show at the top dose activity, negative = inhibition, hits mostly inhibitors. 290,000 tested, 0.71% active. AID 2451; further: nearly all actives have a fitted effect of over 55% in size
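Giardia FBPA (40 nM reagent) was preincubated 10 min at RT with compound (up to 57.5 uM final), then substrate plus GAPDH/TPI/NAD/arsenate coupling system with diaphorase/resazurin was added; resorufin fluorescence (525/598 nm) was read after 20 min.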
LmPK inhibitor – blocks Leishmania mexicana pyruvate kinase activity. Q27686. purified LmPK, Kinase-Glo ATP luminescence, 1 h. Potency, µM (highest dose often 57.5 µM), without a hit: top-dose activity change, negative = inhibition, most hits filed as inhibitors. 290,000 tested, 0.37% active
Target sequence (Q27686 whole entry, looked up): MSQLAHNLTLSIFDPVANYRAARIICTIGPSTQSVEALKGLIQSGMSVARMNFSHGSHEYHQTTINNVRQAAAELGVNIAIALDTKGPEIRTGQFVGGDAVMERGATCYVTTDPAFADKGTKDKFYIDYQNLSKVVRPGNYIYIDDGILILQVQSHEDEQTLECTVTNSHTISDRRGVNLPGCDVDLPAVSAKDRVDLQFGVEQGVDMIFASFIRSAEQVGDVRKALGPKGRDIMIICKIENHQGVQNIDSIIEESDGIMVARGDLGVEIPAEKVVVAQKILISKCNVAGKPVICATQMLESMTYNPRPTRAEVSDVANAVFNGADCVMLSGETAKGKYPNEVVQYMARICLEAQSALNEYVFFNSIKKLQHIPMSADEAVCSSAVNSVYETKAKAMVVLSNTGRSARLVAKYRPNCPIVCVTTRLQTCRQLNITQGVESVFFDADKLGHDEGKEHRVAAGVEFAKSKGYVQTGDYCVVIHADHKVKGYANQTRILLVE
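Purified LmPK (0.1 nM) converted ADP (0.1 mM) to ATP with PEP (0.5 mM) in imidazole buffer pH 7.2 with KCl and MgCl2, 1 h at room temperature. ATP was read by Kinase-Glo luminescence; data normalized to uninhibited and no-enzyme controls.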
RE007 growth inh – less growth of the S. pombe RE007 Vpr strain; S. pombe RE007 Vpr strain, BacTiter-Glo ATP luminescence, 24 h; Potency, µM (series often up to 92.2 µM), inactives show top-dose activity change, negative = less growth, most hits filed as inhibitors; 360,000 tested, 0.21% active; AID 651644; active means well fitted falling curve with a large enough effect; inconclusive means small, poorly fitted or top-dose-only effect; inactive means no such curve, though single readings can be large or run the other way; further: nearly all actives have a fitted effect of over 50% in size
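Fission yeast RE007 carrying one integrated HIV-1 vpr copy, seeded at OD 0.01 in PMG+AL medium with 23 nL pinned compound. Grown 24 h at 30 degrees; viability read by BacTiter-Glo luminescence after 5 min.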
Active calls of the source: *; ? = inconclusive; . = no result given; [ ] = remark or other dose. Unless noted, the call rests on the fitted dose curve; in most records, active means well fitted curve in the direction sought with a large enough effect; inconclusive means small, poorly fitted or top-dose-only effect, or another doubt; inactive means no such curve, though single readings can be large; an effect the other way counts as inactive or inconclusive. On the % scale 0 is the no-effect control and ±100 the full control effect; potency means the concentration at half of the fitted maximal effect.

SMILES	Tb PYK inh	Sm TGR block	Giardia FBPA inh	LmPK inhibitor	RE007 growth inh
CCN1C=C(Cc2ccccc2C)C2=C(C1)C(c1ccccc1C)C(C#N)=C(N)O2 (stereo unspecified)	3%	45µM*	?	9%	4%
COCCn1c(SCC(=O)c2ccc3c(c2)OCCO3)nnc1-c1ccoc1C	-17%	28µM*	-1%	-2%	19%
CS(=O)(=O)N(Cc1ccc(C(=O)NCCSCc2ccco2)cc1)c1ccccc1	-1%	-16%	4%	13%	11%
N=C(N)SCc1ccc(O)c([N+](=O)[O-])c1	-13%	45µM*	?	8%	-11%
CNC(=S)N/N=C(\C)c1ccccc1	-8%	5.6µM*	?	1%	-6%
O=C(O)c1[nH]c2ccc(Cl)cc2c1CC(=O)N1CCN(C(=O)c2ccco2)CC1	-14%	22µM*	8%	24%	-1%
O=C(NC1CCCCC1)C(c1cccnc1)N(C(=O)CCl)c1cccc(Cl)c1 (stereo unspecified)	2%	4µM*	0%	5%	12%
CCOC(=O)Cc1csc(NC(=O)c2cc(C)c(C)s2)n1	2%	-9%	.	.	-1%
O=C(NCCC(=O)N1CCN(c2ccc(F)cc2)CC1)c1ccco1	3%	45µM*	.	.	-6%
CC(=O)N1c2ccccc2N2C(c3c(C)c(C)cc(C)c3C)=NON12	-6%	.	-14%	2%	10%
O=C(NCC1CCCO1)[C@@H]1CSC2c3ccccc3C(=O)N21 (stereo partly specified)	1%	-8%	1%	-4%	4%
COc1cccc(Nc2nc(N)nc(CCl)n2)c1	-7%	20µM*	-2%	-6%	3%
CN(CC(=O)Nc1ccc(Cl)c(Cl)c1)C(=O)c1ccccc1SCC(=O)N1CCCC1	0%	.	.	.	2%
O=S(=O)(Nc1nc(-c2ccco2)c(-c2ccco2)s1)c1ccc(F)cc1F	-13%	.	.	.	-10%
COC(=O)[C@H](C)NC(=O)Nc1ccc(S(N)(=O)=O)cc1	-9%	-6%	4%	-3%	0%
Cc1ccc2c(c1)C1CCCC3C1N2CC(=O)N3Cc1ccccc1 (stereo unspecified)	.	50µM*	?	-1%	.
OCc1ccc(Cl)cc1Cl	-9%	.	.	.	.
CC(NC(=O)c1cc(COc2c(F)cccc2F)on1)c1cnn(-c2ccccc2)c1 (stereo unspecified)	-3%	0%	-6%	-2%	14%
COc1ccccc1NC(=O)C1C2C=CC(O2)C1C(=O)O (stereo unspecified)	.	40µM*	-14%	-1%	.
COc1ccc(S(=O)(=O)NCC(=O)N(Cc2ccco2)C(C(=O)NC(C)(C)C)C(C)C)cc1 (stereo unspecified)	4%	7%	.	-5%	0%
NC(=O)/C(=C\c1ccco1)NC(=O)c1ccc(Br)o1	2%	.	.	.	12%
CCN1CCN(C(c2cccc(OC)c2)c2c(O)cc(C)n(Cc3ccco3)c2=O)CC1 (stereo unspecified)	42%	5.6µM*	.	.	.
Cc1cccc(N2CCN(C(=O)Cn3cccc3)CC2)c1C	-1%	50µM*	-7%	4%	-7%
C=C(C)C1CC=C(C)/C(=N/NC(=S)Nc2ccccc2)C1 (stereo unspecified)	-11%	-10%	18%	1%	6%
CC1(C)CC(=O)C(CS(=O)(=O)c2ccccc2)=C(Cl)C1	-16%	7.1µM*	.	-3%	7%
SMILES	Tb PYK inh	Sm TGR block	Giardia FBPA inh	LmPK inhibitor	RE007 growth inh
Clc1cccc(Cl)c1OCCCCN1CCCCC1	10%	-7%	?	0%	-1%
Fc1ccc(CNCCc2ccc3c(c2)OCO3)cc1	16%	0%	-29%	-8%	-19%
CCOc1ccc(-c2nnc(SCC(=O)Nc3cccc(C#N)c3)o2)cc1	1%	10µM*	.	.	.
C=CCNC(=S)N1CCN(CCN=CC2=C(O)CC(c3cccs3)CC2=O)CC1 (stereo unspecified)	-2%	-7%	-10%	-4%	10%
Cc1[nH]c2ccc(F)cc2c1CCN(Cc1ccncc1)C(=S)Nc1cccc(F)c1	-9%	-3%	-6%	8%[11.5 µM]	3%
CC(=O)N1CCN(CCN=CC2=C(O)CC(c3cccs3)CC2=O)CC1 (stereo unspecified)	-7%	45µM*	-1%	-1%	1%
CC(=O)C1=C(O)C(=O)N(CCC(=O)O)C1c1ccc(Cl)cc1Cl (stereo unspecified)	0%	0%	-29%	6%	8%
O=C(O)CCCCCCCCc1cn(CCc2c[nH]c3ccccc23)nn1	1%	-18%	-8%	-4%	?
c1cc(CNCCc2ccc3c(c2)OCO3)ccn1	1%	45µM*	?	-1%	3%
O=C(CCSc1ccc(Cl)cc1)c1cccs1	1%	2.2µM*	-3%	0%	?
O=C(/C=C/c1ccco1)N1CCN(c2ccc(F)cc2)CC1	10%	10µM*	-19%	1%	3%
CC(=O)c1ccc(-c2ccccc2OC(F)(F)F)o1	2%	-36%	25%	3%	1%
CC(C)Cn1c(-c2csc3c2CCCC3)n[nH]c1=S	?	14%	-1%	10µM*	1%
O=C(CCC1N=C2c3ccccc3N=C(SCc3ccc(F)cc3)N2C1=O)NCc1ccco1 (stereo unspecified)	-1%	25µM*	-12%	3%	1%
CCc1ccc(CN2CCN(Cc3ccc(SC)cc3)CC2)cc1	19%	-1%	18µM*	-6%	6%
COc1ccccc1N1CCN(C(=O)/C=C/c2ccco2)CC1	-20%	50µM*	-12%	-6%	2%
CC(=O)c1ccc(S(=O)(=O)N2CCCC2)cc1	-9%	45µM*	0%	1%	13%
COc1ccc(S(=O)(=O)c2c(N)n(Cc3ccco3)c3nc4ccccc4nc23)cc1	-21%	?	-13%	4%	-3%
CCc1ccc(-c2nc(CSCC(=O)NCc3ccco3)c(C)o2)cc1	-2%	28µM*	0%	5%	38%
COc1cc(NC2=CC(=O)CC(C)(C)C2)cc(OC)c1	3%	-19%	-4%	-2%	-5%
O=C(CN(Cc1ccco1)C(=O)Cn1nnc(-c2cccs2)n1)NCc1ccccc1	7%	18µM*	8%	3%	3%
Cc1cc(Cl)ccc1C(=O)C1CCCN(C(=O)c2ccoc2)C1 (stereo unspecified)	-3%	-16%	7%	0%	13%
CC(=O)c1c(C)[nH]c(C2=NNC(=NCc3ccccc3)SC2)c1C	-19%	11µM*	-20%	-6%	8%
C=C[C@@H](C1=CC(=O)C(OC)=C(OC)C1=O)c1ccccc1	.	.	22µM*	.	.
Cc1ccc(N2C(=O)CC(Nc3ccccc3)C2=O)cc1 (stereo unspecified)	-1%	-20%	0%	7%	-7%
O=C(NC1(C(F)(F)F)NC(=O)N(Cc2ccco2)C1=O)c1cccnc1 (stereo unspecified)	8%	35µM*	0%	4%	-8%

Screens from PubChem BioAssay.
